IkB sig inh: inhibitors of IkB signaling in ABC-DLBCL cells; ABC-DLBCL IkBa-CBG/CBR dual luciferase ratio, 4 h; response scale: scaled: untreated 0%, proteasome inhibitor 100%; Potency, µM (doses to about 57.1 µM), for inactives: at the top dose IkBa stabilization activation; hit rate 0.04% among 110,000; AID 445; active = well fitted curve in the direction sought with a large enough effect in the signal ratio, not every such curve was filed as active; inconclusive = small, poorly fitted or top-dose-only effect, or a change in a side signal; the % refers to the signal ratio;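 also: the direction sought is a rising ratio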
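Curves were fitted separately to fusion (green), unfused (red) and ratio luminescence, then classed by r2, magnitude and activity. Cells: OCI-Ly3, 4 h compound plus doxycycline at 37C; 10 uM MG-132 defined full response.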
p53ts 39C kill: kills p53ts cells at the nonpermissive temperature; H1299-p53A138V viability at 39C, ATP luminescence, 24 h; hit rate 1.5% among 130,000; Potency, µM (top dose mostly 46.1 µM), inactives show at the top dose activity change, negative = cell killing, hits mostly cytotoxic; AID 902; also: % is scaled to controls: 0 for no effect and ±100 for the full control effect; nearly all actives have a fitted effect of over 55% in size
Imprint erasure: genomic imprint erasure induction; mouse ES Peg3-LacZ reporter, beta-gal luminescence, 40 h; Potency, µM (doses to about 60.7 µM), without a hit: at the highest dose activity change, positive = activation, usual class: activators; hit rate 0.02% among 110,000; AID 1948
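Imprint erasure is scored as LacZ activity from the silenced maternal Peg3 allele in feeder-free female ES cells cultured 40 h with LIF. Luminescence is normalized to in-plate negative controls and fitted to the Hill equation.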
p53ts 32C kill: kills p53ts cells at the permissive temperature. hit rate 0.93% among 130,000. AID 924. H1299-p53A138V at 32C, ATP luminescence viability, 24 h. Potency, µM (titrated, usually from 46.1 µM), for the others: at the top dose activity change, negative = cytotoxicity, hits mostly cytotoxic;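 also: 0% = DMSO and -100% = full killing by reference compound; nearly all actives have a fitted effect of over 55% in size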
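Viability by ATPlite luminescence after 24 h compound treatment (up to 46 uM) at the permissive 32C. Cells are H1299 carrying p53 A138V. Scale runs from DMSO basal to 100 uM tamoxifen as full kill; AC50 from Hill fits.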
* hit, by the source's call; ? = inconclusive; · = not tested or not shown; ! = a repeat was not active; [ ] = another dose, or the depositor's remark. An excerpt weighted towards active compounds, which were near 1.8% of everything screened. Unless noted, calls follow the shape of the dose curve; as a rule, active = well fitted curve in the direction sought with a large enough effect; inconclusive = small, poorly fitted or top-dose-only effect, or another doubt; inactive = no such curve, though single readings can be large; an effect the other way counts as inactive or inconclusive. Potency is read from the fitted curve at half-maximal effect.

SMILES | IkB sig inh | p53ts 39C kill | Imprint erasure | p53ts 32C kill
COc1ccc(/C=N/n2cc(-c3ccccc3)nc2N)cc1 | ? | -4.0% | -38.3% | 5.0%
O=C(Nc1ccc2nc3ccccc3nc2c1)c1ccccc1 | · | 10µM* | · | ?
Cc1cc(C)c(NC(=O)Cn2c(=O)n(CCC(=O)NCc3ccc4c(c3)OCO4)c(=O)c3ccccc32)c(C)c1 | 3.3% | 24.4% | 9.8%[10.9 µM] | 13.5%
CCOc1ccc(-c2nc3ccccc3c(=O)o2)cc1 | ? | 2.51µM* | -35.6%[10.9 µM] | 2.51µM*
COc1ccc(-c2cc(C(F)(F)F)nc(S(=O)(=O)CCCC(=O)Nc3ccccc3C(F)(F)F)n2)cc1OC | ? | 5.01µM* | -29.4%[10.9 µM] | ?
COc1ccccc1-c1cc(C(F)(F)F)nc(S(=O)(=O)CCCC(=O)Nc2ccc(F)c(Cl)c2)n1 | ? | ? | -21.4%[10.9 µM] | ?
Cc1ccc(-n2ncc(C(=O)NCCN3CCc4ccccc4C3)c2C2CCN(C(=O)OC(C)(C)C)CC2)cc1 | ? | -2.9% | -7.2%[10.9 µM] | -26.7%
COc1ccccc1OCCSc1nc(-c2ccc(C(C)(C)C)cc2)nc2cc(=O)[nH]n12 | ? | 56.1% | -2.9%[10.9 µM] | 35.9%
CCOc1ccc2nc(C)cc(Nc3ccccc3OCC)c2c1 | 0.3% | 7.94µM* | -18.0%[10.9 µM] | -29.7%
COc1cccc(C(=O)Nc2ccc(C)cc2)c1 | ? | 15.8µM* | -82.0% | 15.8µM*
Cc1ccccc1C(=O)Nc1cccc(NC(=O)c2ccc(C(C)(C)C)cc2)c1 | 17.0% | 12.6µM* | -23.8%[10.9 µM] | 10µM*
O=c1oc2ccc3ccccc3c2cc1-c1nnc(Nc2ccc(F)cc2)s1 | -1.8% | 19.5% | -4.1%[10.9 µM] | 15.1%
O=S(=O)(c1cccc2c(Cl)cccc12)N1CCCNCC1 | ? | 15.8µM* | -16.4% | -3.5%
COc1ccc(-c2coc3ccc(O[C@@H]4O[C@@H](COC(C)=O)[C@@H](OC(C)=O)[C@@H](OC(C)=O)[C@H]4OC(C)=O)cc3c2=O)cc1 | 4.0%[11.4 µM] | · | · | ·
COc1cccc2sc(Nc3nnc(-c4cccs4)o3)nc12 | ? | 12.6µM* | -92.0% | ?
CCOC(=O)c1sc(NC(=O)C2CC2)cc1C | -2.3% | 12.6µM* | -58.8% | 12.6µM*
Cc1ccc(Nc2c3c(nc4ccccc24)CCC3)cc1F | ? | -25.4% | -12.7%[10.9 µM] | -10.3%
COc1cccc2oc(-c3ccccc3)cc(=O)c12 | · | 7.94µM* | -93.3% | 10µM*
COc1ccccc1-c1cc(C(F)(F)F)nc(S(=O)(=O)CCCC(=O)N2CCOCC2)n1 | ? | ? | -24.4% | ?
N[C@@H](CSCc1ccc(I)cc1)C(=O)O | 0.2%[11.4 µM] | 6.4%[9.22 µM] | ? | 5.1%[9.22 µM]
COc1ccc(Nc2c3c(nc4ccc(NC(=O)/C=C/c5cc(OC)c(OC)c(OC)c5)cc24)CCCC3)cc1OC | ? | 10µM* | -36.4%[10.9 µM] | 12.6µM*
Cc1ccc(-c2nc(CS(=O)CC(=O)N3CCN(c4cccc(Cl)c4)CC3)c(C)o2)cc1 (stereo not drawn) | 0.3% | 12.6µM* | -8.8%[10.9 µM] | -7.0%
Cc1ccnc(N(C(=O)c2cccs2)C(=O)c2cccs2)c1 | 0.8% | 12.6µM* | -89.4% | ?
C/C(=C\CNc1ncnc2c1ncn2[C@@H]1O[C@@H](CO)[C@@H](O)[C@H]1O)CO | -0.1%[11.4 µM] | · | · | ·
CS(=O)(=O)c1nc(-c2ccccc2)cc(C(F)(F)F)n1 | ? | ? | -35.3% | 6.31µM*
SMILES | IkB sig inh | p53ts 39C kill | Imprint erasure | p53ts 32C kill
CC(C)NC(=O)C1CCCN(S(=O)(=O)c2ccc3c(ccn3C)c2)C1 (stereo not drawn) | 1.3% | -9.7% | 11.7%[10.9 µM] | -0.7%
O=c1cc(-c2ccc(O)c(O)c2)oc2cc(O[C@@H]3O[C@@H](CO)[C@@H](O)[C@@H](O)[C@H]3O)cc(O)c12 | 0.9%[11.4 µM] | · | · | ·
CCc1cccc(C)c1NS(=O)(=O)c1ccc2c(c1)NC(=O)C(C)C(=O)N2 (stereo not drawn) | 4.0% | 16.4% | -16.8%[10.9 µM] | -0.6%
O=c1oc(-c2cccs2)nc2sc3c(c12)CCCCC3 | ? | 10µM* | 4.8% | 12.6µM*
COc1cccc(-c2nc(NC3CC3)c3ccccc3n2)c1 | -0.7%[11.4 µM] | -14.7% | -9.6% | ?
O=c1n(CC2CO2)c(=O)n(CC2CO2)c(=O)n1CC1CO1 (stereo not drawn) | ? | 15.8µM* | -23.0% | -6.2%[1.84 µM]
CCCCS(=O)(=O)c1oc(-c2ccc(F)cc2)nc1S(=O)(=O)c1ccc(C)cc1 | ? | 3.98µM* | -36.5%[10.9 µM] | 12.6µM*
Clc1ccc(OCc2nc(-c3ccccn3)no2)c(Br)c1 | 6.4% | 12.6µM* | -80.7% | 12.6µM*
O=C(c1ccco1)N1CCN(C(=O)C(Cc2ccccc2)NS(=O)(=O)c2cccs2)CC1 (stereo not drawn) | 3.2% | 2.7% | 3.16µM* | 6.0%
CCN(Cc1ccccc1)S(=O)(=O)c1ccc(C(=O)Nc2nnc(-c3ccccc3OC)o2)cc1 | -0.5% | 12.6µM* | -15.0% | -2.1%
CCS(=O)(=O)c1oc(-c2ccc(F)cc2)nc1S(=O)(=O)c1ccccc1 | ? | 2.51µM* | -38.1%[10.9 µM] | ?
O=C(c1cccs1)c1ccc(-c2cccs2)s1 | ? | 10µM* | -83.9% | 7.94µM*
COCCn1c(C)cc(C(=O)CSc2ccc(NC(C)=O)cc2)c1C | 0.9% | 12.6µM* | -35.3% | ?
Cc1cc(NC(=O)CCS(=O)(=O)c2nc(-c3ccccc3)cc(C(F)(F)F)n2)no1 | ? | ? | -29.0% | ?
CCC(=O)Nc1cccc(-c2cn3ccsc3n2)c1 | 0.4% | -16.5% | -8.2% | -15.3%
COc1ccc2c(Sc3ccc(Cl)cc3)c(C(=O)NCCCN3CCCCC3)[nH]c2c1 | ? | 12.5% | -21.1%[10.9 µM] | 16.0%
COc1ccc(/C=C/C(=O)c2ccc(C)s2)cc1 | · | 21.2% | -4.7% | 31.6µM*
CCOc1ccc(-c2cc(C(=O)NCCc3ccc(OC)c(OC)c3)c3c(-c4ccc(F)cc4)[nH]nc3n2)cc1 | -1.5% | ? | -19.7%[10.9 µM] | -24.3%
CCCC(c1nnnn1Cc1cccs1)N1CCN(C2CCCC2)CC1 (stereo not drawn) | -0.2% | 15.1% | -14.4% | -5.5%
CCN(CC)C(C)CN1c2ccccc2Sc2ccccc21 (stereo not drawn) | · | 25.1µM* | -27.9% | -18.8%
c1cnc2c(c1)ccc1cccnc12 | 0.6%[11.4 µM] | 3.16µM* | -53.6% | ?
CCC(C(=O)NC1CCC(C)CC1)n1nc(C)c2sc3ccccc3c2c1=O (stereo not drawn) | ? | -15.2% | 19.9%[10.9 µM] | -2.9%
Clc1cccc(-c2nnc(-c3ccccc3)o2)c1 | ? | 12.6µM* | -83.3% | 10µM*
CCSc1nnc(-c2ccc(Cl)cc2Cl)o1 | -0.6% | -17.9% | -20.5% | -26.6%
CC(=O)Nc1cccc(NC(=O)CSc2ccc(-c3sc(-c4ccccc4)nc3C)nn2)c1 | ? | 7.94µM* | -19.8%[10.9 µM] | 14.3%
Cc1ccc2cc3c(N)c(C(=O)N4CCOCC4)sc3nc2c1 | ? | ? | -80.0% | ?
NCCCCNS(=O)(=O)c1cccc2c(Cl)cccc12 | -8.2% | 15.8µM* | -23.9% | 12.8%
Cc1ccc(CNS(=O)(=O)c2cc(C(=O)Nc3cccc(C(F)(F)F)c3)ccc2F)cc1 | ? | 12.6µM* | -7.8%[10.9 µM] | -18.4%
